# Laboratory results taken from the supplement of paper PMC10849652.
# The full data set covers some 8,800 targets. This sample favours those with a hit. About 0.5% of all pairs of compound and target were hits. Values without a mark were called inactive.
# How the values were obtained:
# Assay in all cases: log2 fold change, soluble protein after heating vs DMSO (PISA); higher = thermal stabilisation; K562 lysate, 10 uM; active = over 0.2 and 3.5 SD of the protein, either way, in both replicates (recomputed)
# [1] = compound: CCCS(=O)(=O)Nc1ccc(F)c(C(=O)c2c[nH]c3ncc(-c4ccc(Cl)cc4)cc23)c1F [vemurafenib]
# Procedure, shortened: (§1)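 To prepare the extract, K562 pellets were dounce-homogenised in PBS pH 7.4 with 1 mM MgCl2, giving crude material at 1 mg/mL protein. This was treated with 10 μM compound for 30 min, then heated in aliquots for 3 min over 48°C-58°C before pooling and addition of NP-40 to 0.5% at 4°C. Centrifugation at 21,000xg for 90 min left soluble protein in the supernatant, which TMTpro 16plex LC-MS/MS quantified with equalised channel sums. Results are log-two fold changes in thermal stability compared with solvent controls, from duplicates.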
# [2] = compound: CCCS(=O)(=O)Nc1ccc(F)c(C(=O)c2c[nH]c3ncc(Cl)cc23)c1F
# Procedure, shortened: as §1
# [3] = compound: CC[C@@H]1C(=O)N(C)c2cnc(Nc3ccc(C(=O)NC4CCN(C)CC4)cc3OC)nc2N1C1CCCC1
# Procedure, shortened: as §1
# [4] = compound: CC[C@@H]1C(=O)N(C)c2cnc(Nc3ccc(C(=O)N[C@H]4CC[C@H](N5CCN(CC6CC6)CC5)CC4)cc3OC)nc2N1C(C)C [volasertib]
# Procedure, shortened: as §1
# [5] = compound: CCn1c(C(=O)N(C2CC2)C2CC2)cc2c3c(ncn3C)c(Nc3cc(C)n(C)n3)nc21
# Procedure, shortened: as §1
# [6] = compound: CCn1cc(-c2ccnc3[nH]c(-c4cccc(CN(C)C)c4)cc23)c(-c2ccc(NC(=O)N(C)C)cc2)n1
# Procedure, shortened: as §1
# [7] = compound: CN1CCC(CNc2ccc3ncc(-c4cccc(OC(F)(F)F)c4)n3n2)CC1
# Procedure, shortened: as §1
# [8] = compound: CN1CCN(CCOc2cc(OC3CCOCC3)c3c(Nc4c(Cl)ccc5c4OCO5)ncnc3c2)CC1 [saracatinib]
# Procedure, shortened: as §1
# [9] = compound: CN1CCN(c2nc(C3=C(c4c[nH]c5ccccc45)C(=O)NC3=O)c3ccccc3n2)CC1 [sotrastaurin]
# Procedure, shortened: as §1
# [10] = compound: CN1CC[C@H](c2c(O)cc(O)c3c(=O)cc(-c4ccccc4Cl)oc23)[C@H](O)C1 [alvocidib]
# Procedure, shortened: as §1
# [11] = compound: CN1CCc2c(c3ccccc3n2Cc2ccc(C(=O)NO)cc2)C1 [Tubastatin A]
# Procedure, shortened: as §1
# [12] = compound: CNC(=O)C1=CC=CC=C1NC2=NC(=NC=C2Cl)NC3=C(C=C(C=C3)N4CCOCC4)OC
# Procedure, shortened: as §1
# [13] = compound: CNC(=O)c1ccc(Nc2ncc(C(F)(F)F)c(NCc3nccnc3N(C)S(C)(=O)=O)n2)cc1 [defactinib]
# Procedure, shortened: as §1
# [14] = compound: CNc1nc(-c2ccc3c(N)n[nH]c3c2)cc(N2C[C@@H](C(=O)NC3CCCCC3)CC[C@H]2C)n1
# Procedure, shortened: as §1
# [15] = compound: COC(=O)N[C@@H](C)CNc1nccc(-c2cn(C(C)C)nc2-c2cc(Cl)cc(NS(C)(=O)=O)c2F)n1 [encorafenib]
# Procedure, shortened: as §1
# [16] = compound: COC(=O)[C@H](CCSC)NC(=O)C1=C(C=C(C=C1)NC[C@H](CS)N)C2=CC=CC=C2
# Procedure, shortened: as §1
# [17] = compound: COc1cc(Nc2ncc3c(n2)-c2ccc(Cl)cc2C(c2c(F)cccc2OC)=NC3)ccc1C(=O)O [alisertib]
# Procedure, shortened: as §1
# [18] = compound: COc1cc2nc(-c3cc(F)ccc3O)nc(N[C@@H]3CNC[C@H]3C(C)(C)O)c2cc1OC
# Procedure, shortened: as §1
# [19] = compound: COc1cc2ncnc(Nc3ccc(F)c(Cl)c3)c2cc1OCCCN1CCOCC1 [gefitinib]
# Procedure, shortened: as §1
# [20] = compound: CCN(CCCOc1ccc2c(Nc3cc(CC(=O)Nc4cccc(F)c4)[nH]n3)ncnc2c1)CCOP(=O)(O)O [barasertib]
# Procedure, shortened: as §1
# Sequence of UniProt Q6Q0C0 (Q6Q0C0 whole entry, looked up): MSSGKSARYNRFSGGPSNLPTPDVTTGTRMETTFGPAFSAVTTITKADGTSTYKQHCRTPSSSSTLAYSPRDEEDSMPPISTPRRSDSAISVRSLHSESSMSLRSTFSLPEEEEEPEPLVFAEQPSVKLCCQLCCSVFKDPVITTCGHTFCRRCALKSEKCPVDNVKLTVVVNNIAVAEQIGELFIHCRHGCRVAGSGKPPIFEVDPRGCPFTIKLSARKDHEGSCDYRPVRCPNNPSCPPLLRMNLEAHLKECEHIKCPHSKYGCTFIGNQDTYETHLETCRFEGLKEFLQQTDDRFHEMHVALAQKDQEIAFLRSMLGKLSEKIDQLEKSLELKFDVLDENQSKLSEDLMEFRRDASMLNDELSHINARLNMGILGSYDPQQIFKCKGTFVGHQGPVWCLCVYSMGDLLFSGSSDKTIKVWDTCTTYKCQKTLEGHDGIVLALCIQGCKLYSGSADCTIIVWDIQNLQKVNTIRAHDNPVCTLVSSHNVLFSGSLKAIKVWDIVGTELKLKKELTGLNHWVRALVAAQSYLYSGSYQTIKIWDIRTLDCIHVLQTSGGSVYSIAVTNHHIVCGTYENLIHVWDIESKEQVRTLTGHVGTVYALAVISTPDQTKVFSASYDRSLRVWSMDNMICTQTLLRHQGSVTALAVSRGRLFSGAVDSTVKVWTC
# Sequence of UniProt Q9NPG3 (Q9NPG3 whole entry, looked up): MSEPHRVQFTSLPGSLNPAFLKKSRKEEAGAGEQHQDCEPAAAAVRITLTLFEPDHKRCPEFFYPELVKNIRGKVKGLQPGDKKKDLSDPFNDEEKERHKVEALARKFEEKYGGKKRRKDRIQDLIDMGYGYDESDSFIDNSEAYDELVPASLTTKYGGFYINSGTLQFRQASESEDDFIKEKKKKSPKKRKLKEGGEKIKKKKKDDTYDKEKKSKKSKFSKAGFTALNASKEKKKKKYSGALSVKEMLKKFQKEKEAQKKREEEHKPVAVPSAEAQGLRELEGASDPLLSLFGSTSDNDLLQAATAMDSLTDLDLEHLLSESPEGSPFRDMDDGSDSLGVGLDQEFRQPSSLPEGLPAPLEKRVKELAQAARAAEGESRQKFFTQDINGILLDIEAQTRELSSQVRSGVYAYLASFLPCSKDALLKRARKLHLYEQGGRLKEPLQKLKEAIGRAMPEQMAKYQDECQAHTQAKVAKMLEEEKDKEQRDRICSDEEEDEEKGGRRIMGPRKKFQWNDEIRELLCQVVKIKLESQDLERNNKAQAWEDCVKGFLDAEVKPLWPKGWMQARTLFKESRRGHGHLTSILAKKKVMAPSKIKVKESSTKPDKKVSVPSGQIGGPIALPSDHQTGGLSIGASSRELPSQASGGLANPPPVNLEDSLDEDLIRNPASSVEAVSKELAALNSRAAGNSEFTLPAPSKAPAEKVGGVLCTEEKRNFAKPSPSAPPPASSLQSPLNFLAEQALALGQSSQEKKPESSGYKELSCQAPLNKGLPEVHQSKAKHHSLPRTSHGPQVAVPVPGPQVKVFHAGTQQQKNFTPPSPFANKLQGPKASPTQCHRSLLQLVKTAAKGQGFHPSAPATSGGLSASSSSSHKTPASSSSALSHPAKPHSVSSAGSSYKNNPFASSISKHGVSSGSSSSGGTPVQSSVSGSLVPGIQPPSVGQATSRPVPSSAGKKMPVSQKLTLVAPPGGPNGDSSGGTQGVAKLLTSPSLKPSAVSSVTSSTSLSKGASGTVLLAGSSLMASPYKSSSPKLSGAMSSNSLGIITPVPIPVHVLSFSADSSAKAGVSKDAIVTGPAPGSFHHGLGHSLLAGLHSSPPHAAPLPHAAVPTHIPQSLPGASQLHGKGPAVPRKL
# Sequence of UniProt Q9NNW7 (Q9NNW7 whole entry, looked up): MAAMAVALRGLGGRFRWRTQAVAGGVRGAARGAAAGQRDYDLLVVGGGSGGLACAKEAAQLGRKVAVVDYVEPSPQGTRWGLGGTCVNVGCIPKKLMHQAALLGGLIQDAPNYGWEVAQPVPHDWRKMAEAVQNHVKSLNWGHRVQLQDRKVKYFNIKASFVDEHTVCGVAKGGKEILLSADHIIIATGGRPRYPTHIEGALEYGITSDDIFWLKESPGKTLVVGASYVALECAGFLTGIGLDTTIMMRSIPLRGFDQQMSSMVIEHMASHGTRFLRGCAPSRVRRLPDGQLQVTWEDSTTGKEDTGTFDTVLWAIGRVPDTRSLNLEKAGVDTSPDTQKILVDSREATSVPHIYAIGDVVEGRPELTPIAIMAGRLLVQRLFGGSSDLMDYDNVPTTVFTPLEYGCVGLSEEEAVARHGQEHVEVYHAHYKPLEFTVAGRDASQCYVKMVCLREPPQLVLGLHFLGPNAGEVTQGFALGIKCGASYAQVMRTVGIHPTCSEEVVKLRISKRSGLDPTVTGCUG
# Sequence of UniProt Q9Y5Z9 (Q9Y5Z9 whole entry, looked up): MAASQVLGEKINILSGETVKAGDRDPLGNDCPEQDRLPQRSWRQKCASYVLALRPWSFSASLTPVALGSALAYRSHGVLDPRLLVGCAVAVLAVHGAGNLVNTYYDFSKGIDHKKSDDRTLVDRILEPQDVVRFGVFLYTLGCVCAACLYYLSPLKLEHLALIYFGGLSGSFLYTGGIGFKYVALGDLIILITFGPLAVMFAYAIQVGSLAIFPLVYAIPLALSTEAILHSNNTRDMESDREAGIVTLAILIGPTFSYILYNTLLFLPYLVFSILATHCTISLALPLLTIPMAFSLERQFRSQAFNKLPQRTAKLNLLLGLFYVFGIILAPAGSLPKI
# Sequence of UniProt Q01664 (Q01664 whole entry, looked up): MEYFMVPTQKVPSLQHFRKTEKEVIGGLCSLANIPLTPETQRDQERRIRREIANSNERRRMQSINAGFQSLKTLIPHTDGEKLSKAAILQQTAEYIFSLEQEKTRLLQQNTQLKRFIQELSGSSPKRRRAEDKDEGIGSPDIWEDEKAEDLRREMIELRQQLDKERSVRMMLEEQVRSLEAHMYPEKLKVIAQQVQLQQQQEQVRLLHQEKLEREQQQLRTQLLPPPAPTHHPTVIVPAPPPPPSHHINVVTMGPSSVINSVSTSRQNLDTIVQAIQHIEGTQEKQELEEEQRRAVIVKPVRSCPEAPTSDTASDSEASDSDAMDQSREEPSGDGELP
# Sequence of UniProt Q04726 (Q04726 whole entry, looked up): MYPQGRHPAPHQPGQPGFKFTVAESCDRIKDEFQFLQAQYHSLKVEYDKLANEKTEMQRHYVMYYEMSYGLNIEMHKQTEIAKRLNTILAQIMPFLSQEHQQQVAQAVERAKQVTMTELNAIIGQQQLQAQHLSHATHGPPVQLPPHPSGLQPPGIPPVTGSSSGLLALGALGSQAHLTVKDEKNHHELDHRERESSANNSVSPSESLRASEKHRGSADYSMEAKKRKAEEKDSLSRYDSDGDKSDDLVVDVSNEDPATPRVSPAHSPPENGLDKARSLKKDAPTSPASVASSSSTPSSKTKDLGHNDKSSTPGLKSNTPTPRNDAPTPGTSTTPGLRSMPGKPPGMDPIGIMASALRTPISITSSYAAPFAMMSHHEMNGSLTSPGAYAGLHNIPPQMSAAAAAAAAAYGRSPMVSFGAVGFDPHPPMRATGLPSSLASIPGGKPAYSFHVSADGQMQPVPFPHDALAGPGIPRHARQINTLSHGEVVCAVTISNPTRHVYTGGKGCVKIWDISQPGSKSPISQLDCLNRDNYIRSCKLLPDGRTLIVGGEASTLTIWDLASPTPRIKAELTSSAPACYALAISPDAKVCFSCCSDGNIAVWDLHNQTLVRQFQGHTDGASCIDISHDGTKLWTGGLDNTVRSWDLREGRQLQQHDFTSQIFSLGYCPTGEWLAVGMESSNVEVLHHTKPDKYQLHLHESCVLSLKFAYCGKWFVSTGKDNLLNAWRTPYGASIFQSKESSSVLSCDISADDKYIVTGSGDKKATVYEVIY
# Sequence of UniProt A6NHL2 (A6NHL2 whole entry, looked up): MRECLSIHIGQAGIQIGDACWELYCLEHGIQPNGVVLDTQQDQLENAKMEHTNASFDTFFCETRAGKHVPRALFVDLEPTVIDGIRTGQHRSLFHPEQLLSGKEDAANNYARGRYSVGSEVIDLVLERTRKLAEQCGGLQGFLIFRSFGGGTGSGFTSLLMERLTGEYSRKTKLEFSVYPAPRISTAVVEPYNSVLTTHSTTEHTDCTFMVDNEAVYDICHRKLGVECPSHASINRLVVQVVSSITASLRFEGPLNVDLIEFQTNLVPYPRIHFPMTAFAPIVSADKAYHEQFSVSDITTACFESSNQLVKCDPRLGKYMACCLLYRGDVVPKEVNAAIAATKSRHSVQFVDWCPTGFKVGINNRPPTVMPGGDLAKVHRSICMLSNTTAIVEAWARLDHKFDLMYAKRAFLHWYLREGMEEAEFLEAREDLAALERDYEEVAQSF
# Sequence of UniProt O43399 (O43399 whole entry, looked up): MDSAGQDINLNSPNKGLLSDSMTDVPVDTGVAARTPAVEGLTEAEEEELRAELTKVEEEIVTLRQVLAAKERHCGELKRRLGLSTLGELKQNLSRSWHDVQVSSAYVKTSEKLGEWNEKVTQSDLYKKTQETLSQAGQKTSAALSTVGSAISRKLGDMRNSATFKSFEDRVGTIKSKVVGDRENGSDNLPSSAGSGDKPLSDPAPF
# Sequence of UniProt Q96BZ9 (Q96BZ9 whole entry, looked up): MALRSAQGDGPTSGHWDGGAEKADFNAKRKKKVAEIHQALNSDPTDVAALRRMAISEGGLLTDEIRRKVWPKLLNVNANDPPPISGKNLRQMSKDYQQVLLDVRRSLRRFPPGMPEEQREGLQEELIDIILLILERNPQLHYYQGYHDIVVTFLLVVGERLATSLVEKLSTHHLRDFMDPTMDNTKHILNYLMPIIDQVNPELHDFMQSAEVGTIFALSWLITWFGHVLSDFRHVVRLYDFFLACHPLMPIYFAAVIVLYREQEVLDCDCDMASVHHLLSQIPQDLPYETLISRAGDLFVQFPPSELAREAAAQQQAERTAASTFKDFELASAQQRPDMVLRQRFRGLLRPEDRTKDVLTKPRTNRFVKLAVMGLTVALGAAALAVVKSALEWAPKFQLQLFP
# Sequence of UniProt Q9P0S9 (Q9P0S9 whole entry, looked up): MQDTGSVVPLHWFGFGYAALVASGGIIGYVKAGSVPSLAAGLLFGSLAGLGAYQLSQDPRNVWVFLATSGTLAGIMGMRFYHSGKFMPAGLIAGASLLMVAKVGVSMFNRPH
Target,log2 fold change [1],log2 fold change [2],log2 fold change [3],log2 fold change [4],log2 fold change [5],log2 fold change [6],log2 fold change [7],log2 fold change [8],log2 fold change [9],log2 fold change [10],log2 fold change [11],log2 fold change [12],log2 fold change [13],log2 fold change [14],log2 fold change [15],log2 fold change [16],log2 fold change [17],log2 fold change [18],log2 fold change [19],log2 fold change [20]
UBIAD1 (UniProt Q9Y5Z9),-0.004,0.043,0.005,0.046,-0.083,0.045,-0.335,-0.036,-0.079,-0.016,0.025,0.008,0.031,0.157,0.067,-0.102,0.112,-0.061,-0.048,–
TUBB4A (UniProt M0QYM7),0.019,-0.099,-0.193,-0.069,-0.053,-0.772,0.448,–,0.111,-0.158,-0.007,-0.109,-0.115,–,0.009,0.053,-0.025,0.042,-0.076,0.315
UBR4 isoform 4 (UniProt Q5T4S7),0.02,-0.1,-0.096,-0.104,0.077,–,–,0.061,–,–,-0.337,-0.16,-0.032,0.144,-0.028,0.062,–,0.064,–,–
TFAP4 (UniProt Q01664),0.105,0.021,0.131,-0.112,0.129,0.597,-0.189,–,0.007,-0.037,0.135,0.133,-0.066,–,0.156,-0.108,-0.106,-0.097,-0.096,0.072
TMEM14C (UniProt Q9P0S9),0.027,0.087,0.129,0.045,-0.053,–,–,-0.088,0.06,–,-0.463 (active),0.033,0.205,0.011,0.004,0.022,-0.011,-0.168,0.003,-0.038
TMEM167B (UniProt Q9NRX6),0.058,-0.057,0.053,0.038,-0.028,-0.472 (active),0.086,–,0.056,-0.167,-0.028,0.06,0.015,–,0.026,-0.022,0.012,0.032,0.032,-0.009
TNIK (UniProt C9J338),0.151,0.064,0.171,-0.011,–,-0.51,0.341,0.033,-0.026,-0.155,–,-0.211,-0.014,0.306,-0.012,0.005,–,0.076,–,0.028
TUBAL3 (UniProt A6NHL2),0.084,-0.024,-0.122,0.041,-0.196,-0.413,0.284,0.001,–,-0.276,0.109,-0.179,-0.093,0.039,0.03,0.032,0.135,0.088,-0.057,-0.011
UBXN10 (UniProt Q96LJ8),0.008,-0.089,0.095,0.074,0.01,-0.082,0.021,-0.016,-0.012,-0.036,-0.02,0.051,0.026,0.019,0.045,-0.116,–,-0.006,–,-0.133
UBN1 (UniProt Q9NPG3),-0.053,-0.069,0.1,0.005,–,-0.127,0.057,0.04,0.133,-0.176,–,–,-0.044,-0.076,0.059,0.088,–,0.09,–,–
TBC1D20 isoform 3 (UniProt Q96BZ9),-0.088,-0.069,0.043,0.008,0.059,0.046,-0.033,-0.038,-0.096,-0.011,-0.131,-0.017,0.166,0.109,0.037,-0.047,–,-0.021,–,0.438 (active)
TXNIP (UniProt Q9H3M7),0.008,–,-0.006,–,0.016,0.209,-0.11,-0.07,0.016,0.017,-0.021,0.037,0.042,0.046,0.011,0.067,-0.015,–,-0.004,-0.005
TMC1 (UniProt Q8TDI8),0.089,-0.02,-0.164,-0.021,-0.059,–,–,–,0.141,–,-0.088,-0.028,-0.002,–,0.03,0.054,0.216,0.021,0.215,–
TXNRD2 isoform 3 (UniProt Q9NNW7),–,–,–,–,-0.081,–,–,–,–,–,0.072,0.194,–,–,–,–,–,–,–,–
TLE3 isoform 5 (UniProt Q04726),–,0.037,0.026,-0.025,0.034,0.101,0.178,0.049,0.015,-0.153,-0.06,0.004,–,0.011,-0.02,0.002,0,0.008,0.009,-0.176
TPD52L2 isoform 3 (UniProt O43399),–,–,–,–,-0.028,-0.141,0.135,–,–,0.127,0.165,0.144,–,–,–,–,0.094,–,-0.244,0.026
TRAF7 (UniProt Q6Q0C0),-0.07,–,0.053,–,0.012,-0.065,0.191,0.132,-0.044,0.058,-0.008,–,0.141,0.025,0.015,-0.11,-0.05,–,-0.099,–
